These results are taken from PMC6212790, “How bacterial xenogeneic silencer rok distinguishes foreign from self DNA in its resident genome”.

In all, about 33,000 sequences were measured (“e-score”: median about -0.038, highest 2% from about 0.33 on). The list comes from a sample in which the highest values are over-represented; it also holds similar and randomly drawn sequences.

The target of this assay is T1, GST-Rok-C97-191 (Bacillus subtilis subsp. subtilis str. …, UniProt O34857 97-191).
T1 sequence: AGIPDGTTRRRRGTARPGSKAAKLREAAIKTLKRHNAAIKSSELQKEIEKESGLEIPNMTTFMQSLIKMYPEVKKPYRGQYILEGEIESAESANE
As to the kind of experiment: protein binding microarray; Rok is a gene silencer of Bacillus subtilis; high values mean tight binding. Conditions: protein: recombinant; tags: GST (pTH5325, pDEST15-Magic modified); dsDNA, one strand shown. The gist of the method: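 Every oligonucleotide joins a 25-mer constant primer to a 35-mer variable part drawn from a de Bruijn sequence of order 10, so each non-palindromic 8-mer appears at least 32 times and each palindromic 8-mer 16 times. The preference for every 8-mer is reported as a unitless, rank-based enrichment score (E-score). This score spans 0.5 for the most favored 8-mer to −0.5 for the most disfavored.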
In the case of GCGTAAAA, the binding signal came out at 0.139 E-score. As to CTGACAAG, the binding signal is -0.143 E-score. Then ATAACTAT, with 0.383 E-score; and AAGTGGTC, with -0.168 E-score. Turning to ACCTCTCG, the binding signal was 0.00338 E-score. Then CGCCAGCG, with -0.123 E-score. Next, GAACTAGC: 0.205 E-score; CAATATAA: 0.295 E-score. As for AAGGTAGA, the binding signal is 0.246 E-score. With CGACATGC, the binding signal is -0.104 E-score.

Take CAATTTAG: the binding signal was 0.232 E-score. Next, ATGCGGCG: -0.186 E-score; CGAAGTCC: -0.0993 E-score; ATATTATA: 0.379 E-score. Next, ACTACATG: 0.307 E-score; GTTGTATA: 0.351 E-score. Next, ATATAGAA: 0.347 E-score; GGCGACTA: -0.103 E-score; ACAACCGG: -0.0576 E-score.

Regarding CACTAGAA, the binding signal is 0.304 E-score. Then CAAGTATA, with 0.251 E-score; and CTATATGA, with 0.0756 E-score. Then GAATTACA, with 0.275 E-score; and AAATAGTT, with 0.406 E-score. Then GATAGTAA, with 0.367 E-score; and ATACTGTA, with 0.334 E-score.

For the sequence GTACTGCA, the binding signal is 0.119 E-score. Next, CGATAAGA: 0.0724 E-score; GGGCATAC: -0.0596 E-score. Then GGAGTTGA, with -0.137 E-score. Next, ACTCATCT: -0.0629 E-score. As for CCGTAGCA, the binding signal is 0.075 E-score. Then AAGTAGCA, with 0.259 E-score; and ATTTCTAA, with 0.357 E-score.

Regarding GGAGTAGA, the binding signal was 0.102 E-score. AACTATAC: the binding signal was determined as 0.253 E-score.

On to AACCTAAA, for which the binding signal came to 0.0757 E-score. For AAGCTACG, the binding signal was determined as 0.0766 E-score. Then GACTTCTA, with 0.111 E-score. Then ATAATTGC, with 0.26 E-score; and CATCCATC, with -0.0668 E-score; and GATAGAGA, with 0.104 E-score. Then CCTTACCA, with -0.0792 E-score; and GAATTATA, with 0.24 E-score; and GATATCTA, with 0.349 E-score. In the case of ATATGTAC, the binding signal was found to be 0.309 E-score. Next, AAATATAG: 0.22 E-score; AGATTCTA: 0.356 E-score; ATATATAT: 0.443 E-score. Regarding CGGTAGTC, the binding signal was 0.174 E-score. Next, CAATATTA: 0.204 E-score.

Turning to GAATTTAA, the binding signal was 0.124 E-score. Next, AAATACTC: 0.205 E-score. Next, CAGGAGCA: -0.151 E-score; ACATGTTA: 0.144 E-score; CGAGTGCG: -0.0584 E-score. Then AGATGTAG, with 0.331 E-score; and ATACTAAA, with 0.39 E-score; and TAATGTAA, with 0.357 E-score.

Regarding GCAACTAC, the binding signal was 0.239 E-score. For ACCCTTAT, the binding signal was found to be 0.126 E-score. Next, AACTATAT: 0.415 E-score.

For the sequence CTATTAAA, the binding signal is 0.0376 E-score. GGAGAAAC: the binding signal was -0.116 E-score.

For TACAGGAA, the binding signal was 0.0535 E-score. In the case of CCTAATCA, the binding signal was 0.011 E-score. Then ACAGTCCC, with -0.126 E-score; and CTATTGGC, with -0.0724 E-score; and CACAATGA, with 0.00707 E-score. As to CTAATCTA, the binding signal was 0.348 E-score. Next, AAATAGCA: 0.0458 E-score; AGGTTAGG: -0.139 E-score.

With CTAGTTAA, the binding signal came out at 0.327 E-score. As for ACATTGCA, the binding signal is 0.0494 E-score. For the sequence ACCTCACT, the binding signal came out at -0.0237 E-score. Then GGAGGAAC, with -0.069 E-score. Then CTATCTAC, with 0.433 E-score; and CTAGAAAA, with 0.312 E-score. Then ATGCTGAC, with -0.0948 E-score.

AACTACGT: the binding signal amounted to 0.338 E-score.

As to CAAATATC, the binding signal stood at 0.231 E-score. Then CATTAGTA, with 0.26 E-score; and AGTTTGTA, with 0.367 E-score; and CGAGTAAA, with 0.128 E-score. With CAGTAGAG, the binding signal stood at 0.0442 E-score. Next, ACTCACTG: 0.00942 E-score. Next, GATAGAGC: -0.0336 E-score; CGACTATC: -0.0118 E-score; AGACTACA: 0.0455 E-score. Next, AATGTAAC: 0.166 E-score. For ACCCACGT, the binding signal was found to be -0.188 E-score. Then CCTCTTAA, with -0.103 E-score. Next, ACCATATG: 0.229 E-score; CCCTAGCG: -0.135 E-score.

ACACTAGA: the binding signal was 0.179 E-score. For the sequence ACTATAGG, the binding signal is 0.148 E-score.

Take AATAGAAA: the binding signal worked out at 0.388 E-score.

AGAAAATG: the binding signal is 0.187 E-score. For the sequence ATTATGAG, the binding signal was -0.00845 E-score. Next, GCCCACAA: -0.0476 E-score; ATTAGCAC: 0.0299 E-score. Next, AAAAACTT: -0.191 E-score; CCAAACTC: -0.0249 E-score; CTAAGTAA: 0.266 E-score.

Take AATATTAT: the binding signal was 0.21 E-score.

On to GTATTTAA, for which the binding signal was determined as 0.273 E-score. Then AGAACTGG, with -0.0864 E-score; and TTGCCAAA, with 0.142 E-score.

Turning to CAGTGGTA, the binding signal came out at 0.232 E-score.

Take ATTAATAC: the binding signal was 0.335 E-score.

In the case of ATTATAGC, the binding signal is 0.189 E-score. Next, TAAATATA: 0.378 E-score; GTGCTAGA: 0.197 E-score; GCAGTATA: 0.224 E-score.

Consider GTATATCA, for which the binding signal was 0.216 E-score. As to CAAGCTAG, the binding signal worked out at 0.137 E-score. In the case of ATAGTGTG, the binding signal was 0.0365 E-score. Regarding TGTAAACA, the binding signal was 0.079 E-score. Next, GCGTCCGA: -0.026 E-score. Then ATGGGGCC, with -0.169 E-score. As for AGATATAG, the binding signal is 0.188 E-score. Next, AAATATAT: 0.417 E-score; ATGTCGCC: -0.0714 E-score; AGATGTAA: 0.191 E-score. Then CGATAGAG, with -0.176 E-score; and AGCCAACC, with -0.074 E-score; and AATATTAC, with 0.284 E-score. Then AGTAGCTA, with 0.37 E-score. In the case of ACTACTGA, the binding signal amounted to 0.269 E-score. Then AATAGCTG, with 0.186 E-score; and CATTAAGG, with -0.0335 E-score; and CTACTATA, with 0.371 E-score. Then CGTAACTC, with 0.0679 E-score; and ATATTAAC, with 0.296 E-score. Then CTATATAA, with 0.359 E-score; and GTACATAA, with 0.328 E-score; and CAGGTAGA, with 0.223 E-score. For the sequence AAAATACA, the binding signal is 0.32 E-score. Next, ACGCGGGA: -0.0896 E-score; ATACCTAC: 0.333 E-score; TGCCAACA: 0.0271 E-score.

In the case of GGTATATA, the binding signal came to 0.406 E-score. In the case of AAATTTGG, the binding signal was 0.0224 E-score. With GAATAAGA, the binding signal is 0.0835 E-score. Then GGTAGCTA, with 0.357 E-score; and GCATATTA, with 0.153 E-score.

Regarding AACAGAGG, the binding signal came out at -0.0648 E-score.

As for GGTCCTTA, the binding signal was found to be 0.0575 E-score. On to CAAGCTGC, for which the binding signal was -0.171 E-score.

Take CGCAAAGA: the binding signal amounted to -0.193 E-score. Take AAGGGCAG: the binding signal was -0.195 E-score.

On to GCGACCCA, for which the binding signal was 0.134 E-score. Then ATACGACC, with 0.00262 E-score; and CAGCAATA, with 0.203 E-score.

As to ATTCTACA, the binding signal is 0.382 E-score. Then ATTATTAA, with 0.199 E-score. Next, AACTAATT: 0.344 E-score; CACCGATA: 0.152 E-score. Next, AAGAAAGA: 0.0949 E-score; AATAGCTA: 0.329 E-score; CAATAGTA: 0.33 E-score.

Take CAAGCAGA: the binding signal turned out to be 0.0345 E-score. Then ACAACTAT, with 0.321 E-score. Next, AGATAGAG: 0.128 E-score; TACCCATA: 0.234 E-score; TTAGTAAA: 0.21 E-score. For GATATTTA, the binding signal is 0.328 E-score. Next, ACTACTAA: 0.379 E-score. Then AAGCATGG, with -0.183 E-score; and GGTAGTAC, with 0.268 E-score; and TGTACTAA, with 0.191 E-score. Next, ATGCAAGC: -0.0317 E-score; ATAGTTTA: 0.354 E-score; CTGCTCCA: -0.00585 E-score.

In the case of TGACTAAA, the binding signal was determined as 0.0396 E-score.
